The record followed here is PubChem BioAssay AID1851 (National Center for Advancing Translational Sciences (NCATS), 2009).

Hit rate of the full screen: of about 16,000 compounds, about 5,800 (36%) were called active. Roughly 23% stayed inconclusive and do not appear here. The call rests on the fitted dose curve; in most records, active means well fitted curve in the direction sought with a large enough effect; inconclusive means small, poorly fitted or top-dose-only effect, or effect the other way; inactive means no such curve, though single readings can be large or run the other way. This is one part of the list.

As a reminder, the AC50 is the midpoint of the concentration-response curve, whichever way the signal moves.
On the % scale 0 is the no-effect control and ±100 the full control effect.

Sequence of Cytochrome P450 2C19 (Homo sapiens) (P33261 whole entry, looked up): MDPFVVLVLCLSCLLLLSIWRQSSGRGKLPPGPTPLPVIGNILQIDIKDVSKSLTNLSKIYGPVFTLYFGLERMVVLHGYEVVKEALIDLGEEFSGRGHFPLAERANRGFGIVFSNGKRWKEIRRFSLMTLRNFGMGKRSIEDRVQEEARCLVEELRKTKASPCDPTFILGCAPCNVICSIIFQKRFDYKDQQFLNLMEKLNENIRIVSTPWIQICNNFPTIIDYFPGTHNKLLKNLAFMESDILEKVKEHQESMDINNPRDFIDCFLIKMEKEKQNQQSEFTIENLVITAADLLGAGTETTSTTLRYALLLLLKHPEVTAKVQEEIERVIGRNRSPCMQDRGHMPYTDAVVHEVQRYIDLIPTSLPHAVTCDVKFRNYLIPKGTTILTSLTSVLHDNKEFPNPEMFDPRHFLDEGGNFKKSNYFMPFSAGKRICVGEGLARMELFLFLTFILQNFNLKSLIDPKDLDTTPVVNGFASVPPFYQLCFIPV

The assay concerns the target Cytochrome P450 2C19 (Homo sapiens) (UniProt P33261). Nature of the assay: Cytochrome panel assay with activity outcomes. As to conditions: recombinant CYP, pro-luciferin dealkylation, luminescence, p450-cyp2c19; series mostly up to 57.1 µM.
Consider `C1CCc2nnnn2CC1`, for which the AC50 result is “inactive”.

In the case of `C/C=C\C(=O)N(CC)c1ccccc1C`, the activity, negative = inhibition is -41.5% [at 25.6 µM] (inactive).

For `COc1cccc(N2CCN(C(=S)Nc3cccc(C)c3)CC2)c1`, the AC50 is 7.94 µM (active).

Consider `Cc1c(C#N)c(=O)oc2ccc3ccccc3c12`, for which the AC50 entry is “inactive”.

On to `COc1ccc([C@@H]2CC(=O)c3c(O)cc(O[C@H]4O[C@@H](CO[C@H]5O[C@@H](C)[C@@H](O)[C@@H](O)[C@@H]5O)[C@@H](O)[C@@H](O)[C@@H]4O)cc3O2)cc1O`, for which the AC50 entry was “inactive”.

For `CCCCCCCOC1(c2ccccc2)OC(=O)c2ccccc21` (configuration not stated), the AC50 was 3.55 µM (active).

For `COc1ccc(OCc2nnc(SCC(=O)O)n2N)cc1`, the AC50 entry was “inactive”.

Turning to `Cn1c(=O)c(-c2cccc(Cl)c2)nc2cncnc21`, the AC50 entry is “inactive”.

As for `COC(=O)[C@@]1(Cc2ccccc2)[C@H]2c3cc(C(=O)N(C)C)n(Cc4ccsc4Br)c3C[C@H]2CN1C(=O)c1ccccc1`, the AC50 was 2 µM (active).

In the case of `O=C(CNC1CCCCCC1)Nc1ccccc1N1CCCCC1`, the AC50 was 4.47 µM (active).

In the case of `N#Cc1nc(COc2ccccc2Cl)oc1NCc1ccco1`, the AC50 was 2.24 µM (active).

As for `CCSc1ncnc2c1sc1nc(-c3ccco3)c3c(c12)CC(C)(C)OC3`, the AC50 result is “inactive”.

In the case of `COc1ccc([C@H]2Sc3ccccc3N(CCN(C)C)C(=O)[C@H]2OC(C)=O)cc1`, the AC50 result was “inactive”.

For `CN(CC(=O)Nc1cccc2c1CCCC2)S(=O)(=O)c1ccc(Br)cc1`, the AC50 is 5.01 µM (active).

Regarding `COc1ccc(N2C(N)=NC(N)=NC2(C)C)cc1`, the AC50 entry is “inactive”.

Consider `COc1cccc(C(=O)/C=C/c2ccc(SC)cc2)c1`, for which the AC50 was 0.631 µM (active).

Consider `CCOC(=O)CC1NC(=O)c2ccccc21` (configuration not stated), for which the AC50 entry is “inactive”.

`Cc1cc(C)c(O)c(Cc2cccc(Cc3cc(C)cc(C)c3O)c2O)c1`: the activity, negative = inhibition was 8% [at 11.4 µM] (inactive).

In the case of `Cc1c(/C=C2\SC(=O)N(CC(=O)Nc3ccc4c(c3)OCO4)C2=O)c2ccccc2n1C`, the AC50 is 2.51 µM (active).

With `Cc1ccc(C)c(/C(=N\N=C(N)N)C2CC2)c1`, the activity, negative = inhibition was -19.5% [at 11.4 µM] (inactive).

As for `O=[N+]([O-])c1ccc(N2CCN(CCOc3nonc3-c3ccccc3)CC2)c(Cl)c1`, the AC50 was 4.47 µM (active).

As to `Cc1ccc(C(=O)C(OC(=O)CCC(=O)Nc2cccc(C)c2)c2ccccc2)cc1` (configuration not stated), the concentration at half-maximal activity (AC50) is 11.2 µM (active).

As for `C[C@@H](N)C(=O)O`, the AC50 entry was “inactive”.

On to `CCCNC(=O)N1CCC(C(=O)c2ccc(F)cc2)CC1`, for which the AC50 was 17.8 µM (active).

For the molecule `O=C1NCC2(CCN(CCc3ccccc3)CC2)O1`, the AC50 result was “inactive”.

Consider `Cc1csc(NC(=O)CCNS(=O)(=O)c2ccc3c(c2)c(=O)n(C)c(=O)n3C)n1`, for which the AC50 entry is “inactive”.

On to `C=CCNc1nc(-c2ccc(Cl)cc2)cs1`, for which the AC50 is 3.16 µM (active).

For the molecule `CCOC(=O)C1CCCN(C(=O)CSCc2ccccc2)C1` (configuration not stated), the AC50 is 11.2 µM (active).

In the case of `O=C(O)/C=C\c1ccc(O)c(O)c1`, the AC50 result was “inactive”.

Regarding `O=c1c(-c2nnc(SCc3ccc(Cl)cc3Cl)o2)cccn1Cc1ccccc1`, the AC50 was 1.26 µM (active).

`CC(C)C(NS(=O)(=O)c1cccs1)C(=O)NCCN1CCN(c2ccccc2)CC1` (configuration not stated): the AC50 was 14.1 µM (active).

On to `CCCCC#Cc1ccccc1CC(=O)Nc1ccccc1`, for which the AC50 was 0.794 µM (active).

Consider `Cc1sc(NC(=O)c2ccco2)c(C(c2cccnc2)N2CCCC2)c1C` (configuration not stated), for which the half-maximal activity concentration (AC50) is 11.2 µM (active).

Take `COc1ccc(OC)c(S(=O)(=O)N2CCC(C(=O)Nc3ccc(C)c(C)c3)CC2)c1`: the AC50 is 14.1 µM (active).

In the case of `COc1ccc(C[C@@H]2c3cc(OC)c(OC)cc3CC[N@+]2(C)CCC(=O)OCCCCCOC(=O)CC[N@@+]2(C)CCc3cc(OC)c(OC)cc3[C@H]2Cc2ccc(OC)c(OC)c2)cc1OC`, the activity, negative = inhibition is -12.9% [at 25.6 µM] (inactive).

On to `O=c1[nH]c(=O)n(Cc2ccco2)c2c1C(C(F)(F)F)(C(F)(F)F)N=C(CCC1CCCCC1)N2`, for which the AC50 result was “inactive”.

On to `COc1cc(NC(=O)c2cc3nc(-c4ccccc4)cc(-c4ccccc4)n3n2)cc(OC)c1OC`, for which the AC50 is 6.31 µM (active).

In the case of `O=C1c2ccccc2C(=O)c2c(NC3CCCCC3)ccc(Nc3ccc(S(=O)(=O)O)cc3)c21`, the AC50 is 3.98 µM (active).

Consider `CC(=O)N1CCC[C@@]2(CCN(c3ccncc3)C2)C1`, for which the AC50 result was “inactive”.

Turning to `CCN(CC)C(=O)CSc1nc(O)cc(=O)n1CC`, the AC50 result was “inactive”.

Turning to `S=C(Nc1cccc(Cl)c1)NC1CCCCC1`, the AC50 was 7.08 µM (active).

In the case of `CC1CC(C)CN(C/C=C/c2ccccc2[N+](=O)[O-])C1` (configuration not stated), the AC50 was 7.08 µM (active).

For the molecule `COc1cccc(Cn2c(=O)cnc3cnc(N(C)C)nc32)c1`, the AC50 was 2.51 µM (active).

Consider `Cc1noc(C)c1C(=O)N1CCC2(CCCN(Cc3nccs3)C2)CC1`, for which the AC50 result is “inactive”.

As to `Cc1ccc(Nc2nc(-c3sc(NC(=O)c4cccc(Cl)c4)nc3C)cs2)cc1`, the AC50 is 1.41 µM (active).

As to `O=C(NC1CCCC1)c1cnn2c(C(F)(F)F)cc(-c3ccco3)nc12`, the half-maximal activity concentration (AC50) is 11.2 µM (active).

As to `Cn1cccc1/C=N/NC(=O)c1sc2ccccc2c1Cl`, the AC50 is 7.94 µM (active).

`CC1CCN(CCc2nc3cc(NC(=O)NC4CCCCC4)ccc3n2C)CC1`: the AC50 result is “inactive”.

In the case of `CCOC(=O)c1ccc(OC(=O)CCCCCN=C(N)N)cc1`, the AC50 result was “inactive”.

Turning to `Nc1nc2c(nc(Br)n2[C@@H]2O[C@H]3COP(=O)(O)O[C@H]3[C@@H]2O)c(=O)[nH]1`, the AC50 entry was “inactive”.

Turning to `Cn1c(=O)c(-c2ccc(F)cc2)nc2cnc(N3CCOCC3)nc21`, the AC50 result is “inactive”.

In the case of `O=C(c1ccncc1)N1CCC2(CC1)CN(Cc1cc(C(F)(F)F)cc(C(F)(F)F)c1)C2`, the AC50 result is “inactive”.

For `FC(F)(F)c1ccccc1-c1nccc(N2CCNCC2)n1`, the AC50 result was “inactive”.

As for `CN(C)c1ncc2ncc(=O)n(C3CC3)c2n1`, the AC50 entry is “inactive”.

For the molecule `N#Cc1ccc(CN2CCC3(CC2)CCN(S(=O)(=O)c2ccccc2)CC3)cc1`, the AC50 result is “inactive”.

Regarding `O=C1C2CCCN2C(c2ccc(F)cc2)N1c1nccs1` (configuration not stated), the AC50 was 14.1 µM (active).

As to `C/C(CC(=O)Nc1cc(C)ccn1)=N\NC(=O)COc1cccc(C)c1`, the AC50 was 25.1 µM (active).
